{"source": "PubChem BioAssay (NCI)", "note": "Compounds without any hit were thinned out: in the full panel of roughly 83,000, 20% have a hit.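 Activity criterion: percent growth below 10, measured after cells in 96-well plates were exposed to a single compound concentration for 48 hours.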 Values without a mark were called inactive. The source made the active and inactive calls."}
{"test_system": "UACC-257 melanoma", "experiment": "NCI-60 one-dose screen, 48 h (100 = growth as untreated, 0 = no growth, -100 = all killed)", "conditions": "10 µM unless noted"}
{"compound": "COc1cc2c(c(OC)c1OC)CCC(c1cccc(NC(=O)c3ccc(Br)cc3)c1)O2", "note": "(stereo not given)", "growth": "69.6%"}
{"compound": "NC(=O)C(=O)c1ccccc1NC=O", "growth": "98.7%"}
{"compound": "NC(=O)c1cc(I)ccc1NC(=O)/C=C/c1ccccc1", "growth": "69.7%"}
{"compound": "O=[N+]([O-])c1ccc(O)cc1Br", "growth": "108%"}
{"compound": "COc1ccc(OC)c(Nc2nnc(-c3ccc(O)c(OC)c3)o2)c1", "growth": "115%"}
{"compound": "C=CCn1c(C)nc2ccc(Nc3nc(Nc4ccc5nc(C)n(CC=C)c5c4)c4ccccc4n3)cc21", "growth": "-87.6% (active)"}
{"compound": "Cn1c(=O)cc2c3c(c(NCCCO)ccc31)C(=O)c1ccccc1-2", "growth": "64.2%"}
{"compound": "O=S(=O)(c1ccccc1)n1cc2c(c1)-c1nc(Nc3ncccn3)sc1CC2", "growth": "50.4%"}
{"compound": "O=S(=O)(NCCCNc1nccc(-c2c(-c3ccc(F)c(O)c3)nc3sccn23)n1)c1ccccc1", "growth": "19.6%"}
{"compound": "C=C(C)[C@@H]1CC[C@]2(C(=O)O)CC[C@]3(C)[C@H](CC[C@@H]4[C@@]5(C)CCC(NC(=O)c6cccc(OC(C)=O)c6OC(C)=O)C(C)(C)[C@@H]5CC[C@]43C)[C@@H]12", "note": "(stereo not given in full)", "growth": "3.36% (active)"}
{"test_system": "M14 melanoma", "experiment": "NCI-60 one-dose screen, 48 h (100 = growth as untreated, 0 = no growth, -100 = all killed)", "conditions": "10 µM unless noted"}
{"compound": "CCN1C(=O)N(CC)C2C1NN=c1s/c(=C\\c3ccccc3F)c(=O)n12", "note": "(stereo not given)", "growth": "2.5% (active)"}
{"compound": "O=C(CSC(=S)n1cnnc1)NC(=O)c1ccccc1", "growth": "98.1%"}
{"compound": "CC(=O)n1nc(C(=O)OC(C)(C)c2ccccc2)c2ccccc21", "growth": "96.4%"}
{"compound": "Oc1c(I)cc(I)cc1CNCc1ccccn1", "growth": "8.61% (active)"}
{"compound": "COc1ccc(C(=O)Nc2cccc(-c3cc(=O)c4c(OC)c(OC)c(OC)cc4o3)c2)cc1", "growth": "68%"}
{"compound": "COc1ccccc1NC(=O)N=Nc1c(O)[nH]c2ccccc12", "growth": "95.1%"}
{"compound": "O=C(CSc1nnc(-c2cnccn2)n1-c1ccccc1)c1ccc(Cl)cc1", "growth": "102%"}
{"compound": "COc1ccc(/C=C(\\C#N)n2nnc3ccc(Cl)cc32)cc1", "growth": "58.1%"}
{"compound": "Cc1ccc(C[P+](c2ccccc2)(c2ccccc2)c2ccccc2)cc1", "growth": "5.62% (active)"}
{"compound": "COc1ccc2[nH]c(C(=O)N3CCN(C(=O)OCc4ccc5c(Cl)cc(Cl)c(O)c5n4)CC3)cc2c1", "growth": "-66.4% (active)"}
{"compound": "COc1ccc(C(=O)/C=C/c2c(C(F)(F)F)nc3ccccn23)cc1OC", "growth": "14.8%"}
{"compound": "Cn1c(=O)c2nc(/C=C/c3ccccc3)c(=O)[nH]c2n(C)c1=S", "growth": "103%"}
{"compound": "Cc1c[n+](Cc2ccc3ccccc3c2)cn1Cc1ccc2ccccc2c1", "growth": "-15.5% (active)"}
{"compound": "O=C1/C(=C/c2ccccc2O)CC/C1=C\\c1ccccc1O", "growth": "61.3%"}
{"compound": "N#Cc1ccc2c(c1)C(=O)c1c-2n(CCCN)c(=O)c2cc([N+](=O)[O-])ccc12", "growth": "-100% (active)"}
{"compound": "CCCCCCCCCCCCCCCCOCCCOP(=O)(O)C1CCCN(O)C1=O", "note": "(stereo not given)", "growth": "-3.96% (active)"}
{"compound": "CCOC(=O)C#Cc1c(C(=O)OCC)nnn1Cc1ccc([N+](=O)[O-])cc1", "growth": "43.8%"}
{"compound": "CCN1C(=S)N(c2ccccc2)C2NC(=S)N(/N=C/C=C/c3ccccc3OC)C21", "note": "(stereo not given)", "growth": "3.35% (active)"}
{"compound": "CCOc1nc(-c2ccccc2)cc2c(O)c(C(=O)N/N=C/c3ccccc3)[nH]c(=O)c12", "growth": "118%"}
{"compound": "CCNCCNc1cc(-c2ccc(C(F)(F)F)cc2)c(C#N)c2nc3ccccc3n12", "growth": "-82.5% (active)"}
{"compound": "NC(N)=NCCCCCNc1noc(Cc2c[nH]c3cc(Br)ccc23)n1", "growth": "73.6%"}
{"compound": "Cc1c(O)cc(-c2cnc(Nc3ccccc3)s2)c(O)c1C", "growth": "93.6%"}
{"compound": "CCCCCCCCCc1ccc(OCCOCCOCCOCCOCCOCCOCCOCCOCCO)cc1", "growth": "-11.3% (active)"}
{"compound": "CCOC(=O)C1=C(N)Oc2c(sc3c(F)cccc23)C1c1ccc(O)cc1", "note": "(stereo not given)", "growth": "22.9%"}
{"compound": "CCOC(=O)c1cc(C)n(-c2ccc(C(=O)O)cc2)c1C", "growth": "89.7%"}
{"compound": "O=c1[nH]c(-c2ccccc2)nc2sc3cc(O)ccc3c12", "growth": "75.2%"}
{"compound": "CCc1ccccc1-n1c(-c2ccc(OC)cc2)cc(-c2ccc(OC)cc2)c(C#N)c1=O", "growth": "100%"}
{"compound": "COC(=O)C1Cc2ccccc2CN1C(=O)c1ccc2c(c1)Cc1ccccc1-2", "note": "(stereo not given)", "growth": "30.9% [50 µM]"}
{"compound": "COc1cccc(/C=C2\\COc3ccc(O)c(O)c3C2=O)c1", "growth": "26%"}
{"compound": "CCCCn1c(=O)[nH]c(N)c([C@@H]2c3c([nH]c(=O)n(CCCC)c3=O)Oc3ccc4ccccc4c32)c1=O", "growth": "31.1%"}
